# Screens deposited in PubChem BioAssay by Center for Chemical Genomics, University of Michigan.
# Dicer processing = human Dicer pre-microRNA cleavage inhibition; Q9UPY3; cat-ELCCA pre-miR-21 Dicer processing, chemiluminescence; active compounds read high; z-score at 25 µM; 47,000 compounds, 6% hits; AID 1347074; in the data active = z-score above about 3, passing the limit was not always enough;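 also: plate controls were vehicle for no effect and no enzyme for full effect; higher signal means more uncleaved substrate so more Dicer inhibition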
# Target sequence (Q9UPY3 whole entry, looked up): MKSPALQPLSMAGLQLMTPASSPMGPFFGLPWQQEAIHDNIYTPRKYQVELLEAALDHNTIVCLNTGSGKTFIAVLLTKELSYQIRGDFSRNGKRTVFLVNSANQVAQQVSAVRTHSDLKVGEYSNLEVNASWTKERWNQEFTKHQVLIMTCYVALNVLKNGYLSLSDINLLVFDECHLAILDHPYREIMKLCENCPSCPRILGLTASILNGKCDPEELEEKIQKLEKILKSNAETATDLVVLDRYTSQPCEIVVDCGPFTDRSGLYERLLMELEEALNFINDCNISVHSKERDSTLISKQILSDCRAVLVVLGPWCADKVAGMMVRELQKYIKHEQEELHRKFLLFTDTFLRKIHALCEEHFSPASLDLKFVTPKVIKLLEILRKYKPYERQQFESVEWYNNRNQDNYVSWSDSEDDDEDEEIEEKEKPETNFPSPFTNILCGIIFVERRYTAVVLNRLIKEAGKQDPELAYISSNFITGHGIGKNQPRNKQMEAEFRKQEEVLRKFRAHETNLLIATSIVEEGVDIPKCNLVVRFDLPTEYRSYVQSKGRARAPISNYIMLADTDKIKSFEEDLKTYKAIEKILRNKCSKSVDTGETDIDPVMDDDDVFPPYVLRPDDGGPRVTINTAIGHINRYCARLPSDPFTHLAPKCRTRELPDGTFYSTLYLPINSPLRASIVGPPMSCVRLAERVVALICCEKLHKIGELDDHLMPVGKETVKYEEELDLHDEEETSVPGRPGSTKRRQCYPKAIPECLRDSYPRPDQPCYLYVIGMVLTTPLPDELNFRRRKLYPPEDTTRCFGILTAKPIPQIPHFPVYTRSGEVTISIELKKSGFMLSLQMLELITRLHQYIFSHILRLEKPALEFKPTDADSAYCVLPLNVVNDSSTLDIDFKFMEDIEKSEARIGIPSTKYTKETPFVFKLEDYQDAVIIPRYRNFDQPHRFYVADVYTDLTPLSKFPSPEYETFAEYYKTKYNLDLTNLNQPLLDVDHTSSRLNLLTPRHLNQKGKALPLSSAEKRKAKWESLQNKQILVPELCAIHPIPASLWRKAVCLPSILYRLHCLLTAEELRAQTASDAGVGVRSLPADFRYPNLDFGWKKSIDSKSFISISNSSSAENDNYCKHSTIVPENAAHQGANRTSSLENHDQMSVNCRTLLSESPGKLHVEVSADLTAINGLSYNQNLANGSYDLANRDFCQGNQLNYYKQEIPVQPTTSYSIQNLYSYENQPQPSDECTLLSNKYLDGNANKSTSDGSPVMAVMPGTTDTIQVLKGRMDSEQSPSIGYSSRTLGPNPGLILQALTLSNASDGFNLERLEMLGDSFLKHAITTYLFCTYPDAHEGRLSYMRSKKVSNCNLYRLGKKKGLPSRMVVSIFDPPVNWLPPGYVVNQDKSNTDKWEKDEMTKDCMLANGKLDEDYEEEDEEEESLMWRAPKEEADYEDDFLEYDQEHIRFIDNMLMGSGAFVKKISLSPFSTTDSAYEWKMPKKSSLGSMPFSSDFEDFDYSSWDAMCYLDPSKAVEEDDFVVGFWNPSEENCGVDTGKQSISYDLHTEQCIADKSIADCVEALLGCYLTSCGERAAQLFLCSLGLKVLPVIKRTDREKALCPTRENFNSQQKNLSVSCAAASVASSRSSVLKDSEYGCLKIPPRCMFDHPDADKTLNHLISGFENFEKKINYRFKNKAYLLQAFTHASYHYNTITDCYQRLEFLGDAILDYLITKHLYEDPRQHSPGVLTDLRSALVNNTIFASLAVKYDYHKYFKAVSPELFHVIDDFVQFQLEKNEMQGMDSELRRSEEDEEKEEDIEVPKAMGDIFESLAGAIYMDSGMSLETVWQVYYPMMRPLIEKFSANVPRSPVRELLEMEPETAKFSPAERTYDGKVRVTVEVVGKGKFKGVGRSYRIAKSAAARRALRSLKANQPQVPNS
# An asterisk follows results filed as active; ! = not active in a repeat. The sample as a whole holds a higher share of hits than the screen did.
SMILES,Dicer processing
C/S(=N/S(=O)(=O)c1ccccc1Cl)c1ccc(OC(=O)c2ccc(Cl)cc2)cc1 (stereo not drawn),-0.95
CCOC(=O)c1c(N=Cc2ccccc2Cl)n[nH]c1C,-2.5
CC(C)c1ccc(C2C(C(=O)c3cccs3)=C(O)C(=O)N2CCN(C)C)cc1 (stereo not drawn),4.7*
CCCCOC(=O)C1=C(C)NC2=C(C(=O)CC(C)(C)C2)C1c1cccc(O)c1 (stereo not drawn),-0.31
CC(=O)c1cc([N+](=O)[O-])c(Nc2ccccc2)s1,0.9
CC(C)c1ccc2oc(-c3ccc(N)cc3)nc2c1,2.5
COc1ccc2c(c1)N(C)/C(=C/c1ccc3ccccc3[n+]1C)S2,-0.75
C=CCOc1ccc(C2/C(=C(\O)c3ccc(Cl)cc3)C(=O)C(=O)N2c2nnc(C)s2)cc1 (stereo not drawn),1.8
CCOC(=O)c1cc2cc(Cl)ccc2oc1=O,-0.85
Cc1cccc(-c2noc(-c3cc(C)cc(C)c3)n2)c1,1.1
Cc1cc(C)c(C)c(C(=O)/C=C/C(=O)O)c1C,0.97
CCOC(=O)Cn1c2ccc(F)cc2c2nc3ccccc3nc21,0.35
CC1=C(C(=O)OCCOc2ccccc2)C(c2cccnc2)C2=C(CC(C)(C)CC2=O)N1 (stereo not drawn),3.5*
CC1(C)Cc2nc(N3CCOCC3)c(C#N)cc2CO1,4.2*
Cc1nn(C)c(C)c1CN(C)C(=O)c1cc2n(n1)C(C(F)(F)F)CC(c1ccc3c(c1)OCO3)N2 (stereo not drawn),-0.36
CCN(CC)C(=O)CSc1nnc2nnc3ccccc3n12,-0.58
COC(=O)C1=C(C)NC2=C(C(=O)CCC2)C1c1ccccn1 (stereo not drawn),3.3*
CCn1c(SC)nc2c(c1=O)C1(CCCC1)Cc1ccccc1-2,0.48
Clc1ccccc1CSc1nnnn1-c1ccccc1,0.72
CC(C)=NNC(=S)Nc1ccc(Cl)cc1,6*
c1cnc2nc(SCc3ccc(CSc4nc5ncccc5[nH]4)cc3)[nH]c2c1,0.03
CCCOc1cccc(C2c3c(oc4ccccc4c3=O)C(=O)N2c2ccccn2)c1 (stereo not drawn),-5.9
Cc1cc(C)c2oc(-c3cc(N)ccc3Cl)nc2c1,2.3
Cc1nc(SCc2ccc(C(F)(F)F)cc2)n(C)c(=O)c1Oc1cccc(C(F)(F)F)c1,0.63
S=C(NCCc1ccccn1)c1ccccc1,-1.9
SMILES,Dicer processing
c1ccc(CNc2nc(-c3ccccc3)ns2)cc1,-0.46
Cc1onc(-c2ccccc2)c1C(=O)N1CCN(C(=O)c2c(-c3ccccc3)noc2C)CC1,0.71
O=C(O)c1ccc(N2C(=O)CC(N3CCOCC3)C2=O)cc1 (stereo not drawn),-1.7
Cc1ccc(Cl)cc1N1C(=O)c2ccncc2C1=O,3.4*
Nc1ccc(Cl)cc1C(=O)NCc1cccs1,21*
CC(C)OCC(O)Cn1c(NC2CCCCC2)nc2c1c(=O)[nH]c(=O)n2C (stereo not drawn),-1.3
CCCCCCCCSc1ncn[nH]1,-1.6
CCOc1cc(C2Nc3cccc4cccc(c34)N2)ccc1O,2.9
CSc1nc2cc(C)nn2c(-c2ccccc2Cl)c1C#N,5.2*
O=S(=O)(Oc1ccc(Cl)cc1)c1c(Cl)sc(Cl)c1Br,0.96
O=C(NC(=O)N1CCc2c([nH]c3ccccc23)C1C(F)(F)F)c1ccccc1 (stereo not drawn),7.5*
Cc1nn(C)c(Oc2ccc(F)cc2)c1[N+](=O)[O-],-2.6
CN(C)c1nc(N2CCOCC2)nc(N(c2ccccc2)c2ccccc2)n1,0.61
COc1ccc(C(=O)c2oc3ccc(OC)cc3c2N)cc1,4.2*
COc1ccc(SCCC(=O)NNS(=O)(=O)c2ccc(-c3ccccn3)s2)cc1,-1.7
Cc1nn(C)c(NC(=O)c2ccc(Cl)cc2)c1Br,1.6
O=C(CSc1nnc(-c2ccccc2O)o1)c1ccccc1,-0.13
COc1cccc(C2C3=C(CCCC3=O)Nc3nc(-c4cccc(Cl)c4)nn32)c1OC (stereo not drawn),0.72
COC(=O)c1c(C)nc2n(CCN3CCCCC3)c3ccccc3n12,1.1
O=C(c1ccccc1)c1cccc(NC(=O)c2c(F)cccc2Cl)c1,0.31
CCOC(=O)Cn1nnc(N2CCCC2)n1,-0.83
CN1CCN(C(=O)CN2C(=O)COc3ccc(Cl)cc32)CC1,0.04
Cc1nc2cc(S(=O)(=O)Nc3ccccc3)ccc2n1-c1ccccc1,0.07
CCCCNc1nc(-c2ccc(-c3ccccc3)cc2)cs1,-0.27
Cc1nc(-c2nc(-c3c(C(=O)N/N=C/c4cccs4)noc3C)cs2)cs1,0.34
SMILES,Dicer processing
O=C(c1nn2c(C(F)(F)F)cc(-c3ccc(F)cc3)nc2c1Cl)N1CCOCC1,4.2*
Cc1cccn2cc(-c3ccc(F)cc3)cc12,4.4*
C=CCN=C1NC(=O)C(CC(=O)Nc2ccc(Cl)cc2)S1 (stereo not drawn),-0.91
O=C1OC(Nc2cccc(Cl)c2)c2ccccc21 (stereo not drawn),-0.82
COc1cccc(C2Nc3cc(C)c(C)cc3NC3=C2C(=O)CC(C)(C)C3)c1O (stereo not drawn),0.41
CCOC(=O)CSc1nnnn1-c1ccc(C(=O)O)cc1,-0.4
CC(=O)Oc1ccc(C2C(C(=O)OC3CCCCC3)=C(C)NC3=C2C(=O)CCC3)cc1 (stereo not drawn),-0.36
O=C1OC(Nc2ccccc2Cl)c2ccccc21 (stereo not drawn),0.62
O=C(Oc1ccc2c(c1)oc(=O)c1ccccc12)c1ccccc1,2.3
COc1ccc(C2CC(=O)C3=C(C2)Nc2ccccc2NC3c2ccccc2OC(C)C)cc1OC (stereo not drawn),0
O=C(NCc1cccs1)c1nc2ncccn2n1,-0.35
Cn1c(=O)c2[nH]c(-c3ccco3)nc2n(C)c1=O,0.85
Cc1nc(C(F)(F)F)c(C(=O)O/N=C(\N)c2cccc(C(F)(F)F)c2)s1,0.55
COc1cc(C2Oc3c(OC)cccc3C3CC(c4cc(C)ccc4O)=NN32)ccc1O (stereo not drawn),14*
C#CCN1C(=O)C(O)(CC(=O)c2ccccc2OC)c2ccccc21 (stereo not drawn),2.9
Nc1ccc(-c2nc3ccc(-c4nc5ccc(N)cc5[nH]4)cc3[nH]2)cc1,2.1
C=CCN1C(=O)C(=O)/C(=C(\O)c2ccc(Br)cc2)C1c1ccc(OC)cc1 (stereo not drawn),0.76
Cc1cc(C)c(CSCCNC2=CC(=O)CC(c3ccc(Cl)cc3)C2)c(C)c1 (stereo not drawn),41
CC(=O)Nc1ccc(-n2sc3c(c2=S)-c2ccccc2NC3(C)C)cc1,5.3*
OC1(c2ccc(Cl)cc2)CCN(Cc2cn[nH]c2-c2ccccc2)CC1,-1.4
Cc1ccccc1CN1C(=O)C(O)(CC(=O)c2ccco2)c2cc(Cl)ccc21 (stereo not drawn),2.3
O=C(O)c1ccccc1NS(=O)(=O)c1ccc2c3c(cccc13)C(=O)S2,-0.85
CC(C(=O)O)c1cccc(Oc2ccccc2)c1 (stereo not drawn),-0.07
CCOC(=O)c1c(C)n(C)c2ccc(OCC(O)CN3CCN(C)CC3)cc12 (stereo not drawn),0.6
CC(=O)c1ccc(C#N)c(SCC(=O)c2ccccc2)n1,0.91
O=C(/C=C/Sc1c(Cl)cccc1Cl)c1ccc(Br)cc1,-0.12
COc1ccc(-c2cc(=O)c3cc(OC(=O)c4cccnc4)ccc3o2)cc1,15
COC(=O)c1ccc(N2C(=O)CSC2c2ccc(OC)cc2)cc1 (stereo not drawn),7
